Source: PubChem BioAssay (Paczesny and Yang Labs, IUPUI and University of Michigan)
ST2 inh: blocks human ST2 binding to IL-33; 2.3% of 78,000 active; AlphaLISA ST2-Fc/biotin-IL-33 interaction, 1 h; Q01638; AID 1259354; inhibition, % for hits at 17 µM; in the data active = inhibition above about 30%
Target sequence (Q01638 whole entry, looked up): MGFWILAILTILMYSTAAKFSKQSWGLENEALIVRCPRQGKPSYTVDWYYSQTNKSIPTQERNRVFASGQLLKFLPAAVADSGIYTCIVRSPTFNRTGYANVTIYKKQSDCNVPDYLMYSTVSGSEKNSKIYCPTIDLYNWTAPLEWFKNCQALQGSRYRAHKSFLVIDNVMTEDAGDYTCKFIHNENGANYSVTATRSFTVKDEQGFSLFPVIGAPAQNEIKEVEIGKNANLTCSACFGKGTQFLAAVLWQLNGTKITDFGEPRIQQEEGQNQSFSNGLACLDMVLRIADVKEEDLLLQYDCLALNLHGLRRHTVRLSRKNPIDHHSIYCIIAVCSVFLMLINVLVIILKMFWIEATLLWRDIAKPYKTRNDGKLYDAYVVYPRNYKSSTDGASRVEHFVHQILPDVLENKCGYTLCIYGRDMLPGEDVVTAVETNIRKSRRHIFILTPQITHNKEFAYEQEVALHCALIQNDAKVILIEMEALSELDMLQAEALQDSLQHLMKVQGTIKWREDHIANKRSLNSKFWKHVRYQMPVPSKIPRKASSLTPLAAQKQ
* = called active by the depositor; i = inactive. Only a selection was taken, and hits are over-represented in it overall.

SMILES	ST2 inh
COc1ccc(C(=O)N2CCN(c3ccc([N+](=O)[O-])cc3)CC2)cc1OC	i
Cc1nnc(-c2ccccc2-c2cccc(CN3CCOCC3)c2)o1	i
O=C(O)c1cc(-c2ccoc2)cc(S(=O)(=O)N2CCSCC2)c1	i
Cc1noc(C)c1C(=O)NC(C)CC1=CCCN(CCCF)C1 (stereo not drawn)	i
Cc1nnc(Nc2cccc(C(F)(F)F)c2)[nH]c1=O	i
O=C(Cn1c(=O)oc2ccccc21)Nc1ccc(Cl)cc1Cl	46%*
COc1ccc(/C=C2\N=C(c3ccc(-c4ccccc4)cc3)OC2=O)cc1	i
COc1ccccc1NS(=O)(=O)c1cc([N+](=O)[O-])ccc1C	i
Cc1cnn(CC(=O)N2CCOc3c(O)cc(-c4cccc(Cl)c4)cc3C2)c1	i
C[C@H](C(=O)NCCN1CCOCC1)C1CC[C@@]2(C)Cc3sc(-c4ccccc4)nc3[C@@H](C)[C@@H]2[C@H]1O (stereo partly drawn)	i
COc1cc(CN(C)CC2CCN(Cc3ccc(C)o3)CC2)ccc1F	i
O=C(NCC1CCCO1)c1ccc2c(c1)N(Cc1ccccc1Cl)C(=O)CS2 (stereo not drawn)	i
CCn1ccc(-c2n[nH]c(=O)n2CCc2ccccc2F)n1	i
O=c1cc(-c2ccc(O)cc2)oc2c(C3OCC(O)C(O)C3O)c(O)c(C3OC(CO)C(O)C(O)C3O)c(O)c12 (stereo not drawn)	i
CCOC(=O)C1=C(C)NC2=C(C(=O)c3ccccc32)C1c1ccc(C)cc1 (stereo not drawn)	i
CCCc1nc(C)cc(N2CCCC(O)(CO)CC2)n1 (stereo not drawn)	i
CCn1c2ccccc2c2cc(C=Nc3ccc(NC(C)=O)cc3)ccc21	i
CC(C)CN1CCNC(=O)C1CC(=O)N1CCC(Cc2ccc(F)cc2)CC1 (stereo not drawn)	i
CCOC(=O)N1CCN(C(=O)c2ccc(N3CCC(NCc4ccc5c(c4)OCO5)CC3)cc2)CC1	i
CNC(=O)c1ccc(CNC(=O)c2cccc(-c3ccccc3OC)c2)o1	i
Cc1cccc2oc(-c3cc(N=Cc4ccc([N+](=O)[O-])cc4)ccc3O)nc12	30%*
Cc1cc(Br)cc2c1N(C)C(=O)C2=O	i
COc1ccc(C(=O)Nc2ccc3nn(-c4ccc(Cl)cc4)nc3c2)cc1	37%*
CC(C)c1noc(-c2ccc(N3CCN(CC4CC4)CC3)nc2)n1	i
N#Cc1c(N)[n+]([O-])c2cc(Cl)c(Cl)cc2[n+]1[O-]	i
SMILES	ST2 inh
CC1=CCC2CC1C(c1ccc(N(C)C)cc1)OC2(C)C (stereo not drawn)	60%*
NNC(=O)C(=O)Nc1nc(-c2ccc(Cl)cc2)cs1	i
CC(C)CCNS(=O)(=O)c1cccc2cccnc12	i
COc1ccccc1N1CCN(C(=O)c2cc3cc4ccc(Cl)cc4nc3o2)CC1	i
CCc1ccc(C2CC(c3c(F)cccc3Cl)n3ncnc3N2)cc1 (stereo not drawn)	i
CC(C)(C)c1ccc(C(=O)N(c2ccc(Br)cc2)C2C=CS(=O)(=O)C2)cc1 (stereo not drawn)	i
COc1ccc(NC2=C(N(C)C)C(=O)c3ccccc3C2=O)cc1	44%*
COCCNC(=O)c1cc2cc3ccc(C)cc3nc2s1	i
O=C(OCCCN1C(=O)c2ccccc2C1=O)c1ccc(Cl)cc1	i
O=C(O)CCC(=O)N[C@H]1CCN2C(=O)c3cc(-c4ccccc4)ccc3NC(=O)[C@H]12	i
CC1(C)CC(NC(=O)CC2CCCCC2)CC(C)(C)N1	34%*
COc1ccccc1N1CCN([C@H]2[C@@H]3OC[C@@H](O3)[C@@H](NCc3ccc(OC(F)(F)F)cc3)[C@@H]2O)CC1	i
O=C(NCCC1=CCCN(CCCF)C1)c1c(F)cccc1F	i
COc1ccc(C2=NN(C(C)=O)C(c3ccc(F)cc3)C2)cc1OC (stereo not drawn)	i
CCCn1cc(S(=O)(=O)CC(=O)Nc2ccc(F)cc2)c2ccccc21	i
CCN1/C(=c2/sc3nc4ccccc4n3c2=O)Sc2ccc(OC)cc21	i
CC(=O)Nc1c(C(=O)c2ccc(C)cc2)oc2ccc(Cl)cc12	i
CN1C[C@@H](NC(=O)COc2ccccc2)C[C@H]1c1nc(-c2cccnc2)no1	65%*
CCC(=O)Nc1ccc(-c2nc3ncccc3o2)cc1	i
O=C(O)C1C(C(=O)O)C1C(=O)O (stereo not drawn)	i
CCOc1ccc(NC(=O)C(Cc2ccccc2)N2C(=O)c3ccccc3C2=O)cc1 (stereo not drawn)	i
COc1ccc(/C(N)=N\OC(=O)c2ccccc2Cl)cc1	i
N=Nc1[nH]c(N)c2ccccc12	46%*
COc1ccc(-c2c3c(=O)n(C)c(=O)n(C)c3cn2-c2ccccc2OC)cc1	i
C=CCN1C(=Nc2cccnc2)SCC1(O)c1ccc(C)cc1 (stereo not drawn)	59%*
SMILES	ST2 inh
CCOc1ccc2nc(N3CCCN(Cc4nc5ccccc5s4)CC3)nc(C)c2c1	i
COC(=O)Oc1cc2oc(=O)sc2cc1Cl	i
CC(NC(=O)c1cc2ccccc2o1)c1ccccc1 (stereo not drawn)	i
COc1cc(C=O)ccc1OCCCOc1ccccc1C(=O)O	i
Cc1cccc2oc(-c3cccc(N=Cc4cc([N+](=O)[O-])ccc4O)c3)nc12	i
Cc1ccc(NS(=O)(=O)c2ccc(NC(=O)c3ccccc3Br)cc2)c(C)c1	i
c1cnc(-c2cc(NC3CCNCC3)nc3[nH]ccc23)nc1	41%*
Cc1ccc(/C=C2/Sc3ccccc3N(CC(=O)NCc3ccccn3)C2=O)cc1	32%*
CN(C)c1ccc(/C=C(\C#N)c2nc(-c3ccc(Br)cc3)cs2)cc1	53%*
COc1ccc(Cl)cc1NC(=O)c1cc(-c2ccco2)on1	i
COc1cc(Br)c(Br)c(C=Nc2cc(C)ccc2O)c1O	i
C=CCn1c(SCC(=O)NCc2ccco2)nc2scc(-c3ccccc3)c2c1=O	i
O=C(O)C1CSC(c2ccc(OCc3ccc(Cl)cc3)cc2)N1 (stereo not drawn)	i
Fc1ccc(Nc2nc(-c3ccc(Cl)cc3)cs2)cc1	i
Cn1c(=O)[nH]c(=O)c2c1nc(N1CCN(CCO)CC1)n2CCSc1ncccn1	i
CCCCOc1ccc(/C=c2\sc3ncnn3c2=O)cc1OC	i
CCN(Cc1ccnc2ccccc12)CC1CCCO1 (stereo not drawn)	i
O=C(Nc1nnc(N=Cc2ccc(F)cc2)s1)c1ccc(Cl)cc1	i
CCOc1ccc(NC(=O)C(NS(=O)(=O)c2ccc3c(c2)oc(=O)n3C)C(C)C)cc1 (stereo not drawn)	i
CN(CCn1cccn1)c1nc(-c2cccnc2)nc2c1cnn2C	i
CC1=NN(c2cccc(Cl)c2)C(=O)/C1=C\c1ccc(C)cc1	30%*
O=C1c2ccccc2-c2ccc(Br)cc21	32%*
O=C1CC(Cn2cnc(-c3ccccc3)c2C2CC2)CN1C1CCCC1 (stereo not drawn)	i
COc1ccc(/C=C(/NC(=O)c2ccco2)C(=O)Nc2ccc(OC)cc2)cc1	i
